Compound activity (PubChem)
AHR activator – AHR activators, primary screen, cell-based, luminescence, luciferase reporter, human. Aryl hydrocarbon receptor (Homo sapiens), P35869. AHR-responsive luciferase reporter cells. activation, % at 5 µM. hit rate 2.5% among 320,000; in the data active means activation above about 47%;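 further: 0% = vehicle wells and 100% = reference agonist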
A3A deaminase – APOBEC3A ssDNA deaminase inhibitors, primary screen, selectivity assay for APOBEC3G inhibitor project, biochemical, FAM/TAMRA oligo cleavage fluorescence | recombinant A3A, FAM/TAMRA ssDNA deamination fluorescence | inhibition, % at 20 µM | hit rate 0.41% among 330,000;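 active means at least 40% inhibition at 20 µM here, with at most 30% in a related deaminase screen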;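 further: plate controls were A3A with DMSO for no effect and wells lacking A3A enzyme for full effect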
NTR1 agonist – agonists of human NTR1, primary screen, imaging, U2OS cells, beta-arrestin-GFP, high content; AID 493036, 2011; NTR1-U2OS beta-arrestin-GFP spot imaging, agonist mode; Neurotensin receptor type 1 (Homo sapiens), P30989; activation, % at 20 µM; hit rate 0.17% among 330,000;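 active means activation at or above 40% of the spot to cytoplasm intensity ratio, with at least 20 cells analyzed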;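 further: 0% = DMSO without peptide and 100% = 100 nM NTR1 peptide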
Target sequence (P30989 whole entry, looked up): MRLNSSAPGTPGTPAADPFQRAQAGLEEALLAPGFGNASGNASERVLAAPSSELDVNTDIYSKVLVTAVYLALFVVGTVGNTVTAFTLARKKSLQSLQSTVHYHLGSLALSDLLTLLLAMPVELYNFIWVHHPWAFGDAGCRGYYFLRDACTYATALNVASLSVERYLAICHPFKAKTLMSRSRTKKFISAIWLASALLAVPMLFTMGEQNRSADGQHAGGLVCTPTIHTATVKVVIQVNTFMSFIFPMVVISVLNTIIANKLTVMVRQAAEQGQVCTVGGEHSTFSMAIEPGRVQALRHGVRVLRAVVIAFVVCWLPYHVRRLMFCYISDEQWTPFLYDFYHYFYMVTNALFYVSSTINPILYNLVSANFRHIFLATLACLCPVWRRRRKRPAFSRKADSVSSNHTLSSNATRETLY
APOBEC3G inh – APOBEC3G DNA deaminase inhibitors, primary screen, biochemical, fluorescence, single-stranded DNA substrate, uHTS; inhibition, % at 20 µM; hit rate 0.28% among 330,000; DNA dC->dU-editing enzyme APOBEC-3G (Homo sapiens), Q9HC16; recombinant A3G, ssDNA deamination FAM/TAMRA fluorescence;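 active means inhibition of at least 40% at 20 µM, with no more than 30% in the related APOBEC3A deaminase screen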;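 further: plate controls were DMSO wells with A3G for no effect and wells lacking A3G enzyme for full effect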
A3A conf – APOBEC3A deaminase inhibitors, retest, confirmation, selectivity assay for APOBEC3G inhibitor project, biochemical, single concentration, fluorescence readout. shares compounds with A3A deaminase. recombinant A3A, ssDNA deaminase UDG fluorescence assay. inhibition, % at 20 µM. hit rate 63% among 1,400. AID 493151, 2011;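 active means inhibition reaching a set limit, 80% of the first screen's cutoff, at 20 µM in any replicate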;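 further: plate controls were DMSO wells with A3A for no effect and wells lacking A3A enzyme for full effect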
UDG ctr A3A – E. coli UDG inhibitors, confirmation, counter-screen for APOBEC3A inhibitor project, biochemical, single concentration, fluorescence, FAM/TAMRA oligo | shares compounds with A3A deaminase | UDG counterscreen, FAM/TAMRA uracil oligo fluorescence | inhibition, % at 20 µM | 1,000 tested, under 10 active | AID 504714, 2011; call rule not given here
Active calls of the source: *; nt = no result given. A selection: hits, their analogues and other compounds. The true share with any hit is near 3.2%.

SMILES	AHR activator	A3A deaminase	NTR1 agonist	APOBEC3G inh	A3A conf	UDG ctr A3A
Cc1cccc(C(=O)Oc2ccc(/C=N/NC(=O)c3cc(O)cc(O)c3)cc2)c1	nt	69*	19	24	77*	2
CCN1C(=NCC(C)C)N[C@@H](c2cccc(C(F)(F)F)c2)C(C(=O)OC)=C1C	-2	59*	-2	10	61*	nt
CCCCCc1cc(=O)oc2c(C(CCN3CCCC(C)C3)c3cc(OC)c(OC)c(OC)c3)c(OC)cc(OC)c12 (configuration not stated)	3	-2	20	-7	nt	nt
Cc1occc1-c1nnc(SCC(=O)NC2CCCCC2C)o1 (configuration not stated)	nt	3	-1	-2	nt	nt
COc1ccc(CCCC(=O)Nc2cc(C)ccc2OC)cc1	-2	60*	0	11	28	nt
CCSc1cc(C)nc2c(-c3ccccc3)cnn12	25	4	1	3	nt	nt
CCC(CC)Nc1ccc(C(CC(N)=O)NC(=O)Cc2cccc3ccccc23)cc1[N+](=O)[O-] (configuration not stated)	0	-1	3	-8	nt	nt
CC(C)(C)C1c2[nH]c3ccccc3c2CCN1Cc1cccc(OCCO)c1 (configuration not stated)	14	1	5	-3	nt	nt
Cc1cccc(NC(=O)CSCC(=O)Nc2cc(Cl)ccc2N2CCN(C)CC2)c1	0	51*	2	7	26	nt
CCCC(/C=C/c1ccc(OC(C)=O)cc1)=C1/c2ccccc2C(=O)N1c1ccccc1	16	-3	6	-10	nt	nt
CCc1cccc(NC(=O)c2ccc(Cn3nc(C)cc3C)o2)c1	33	-1	2	-7	nt	nt
Cc1nc(CSc2ccc(Cl)cc2)cc(NCc2ccccc2)n1	-1	-5	4	-7	nt	nt
CCOc1ncccc1C(=O)OCC(=O)N(CC)c1ccccc1	-1	74*	0	-6	-1	2
Cc1ccc(NC(=O)CCCCCN2C(=O)[C@@H]3Cc4ccccc4CN3C2=O)cc1	-3	-5	1	-4	nt	nt
O=C(CSc1nnc(COc2ccccc2Cl)o1)NC(=O)NCc1ccco1	-2	59*	0	23	22*	-1
O=C1CCC(c2ccccc2)=NN1	-1	5	0	-5	nt	nt
Cc1ccc(C)c(NC(=O)Cn2cc(C(=O)C3CC3)c3ccccc32)c1	2	71*	1	18	62*	4
Cc1ccc(C(=O)N/C(=C\c2cn(C)c3ccccc23)C(=O)NCCN2CCOCC2)cc1	17	-3	0	-4	nt	nt
COc1ccc(OC)c(NC(=S)N2CCN(C(=O)C3CCCO3)CC2)c1 (configuration not stated)	nt	-5	1	-9	nt	nt
O=C1C=C(O)c2c(O)cc(O)c(O)c2C1=O	0	83*	-1	8	76*	nt
CCCc1cc(=O)n2[nH]c(-c3ccc(Cl)cc3)cc2n1	33	-5	0	-6	nt	nt
Cc1ccc(-c2n[nH]c(=S)n2/N=C/c2ccc(C(=O)O)cc2)cc1	1	-6	-1	40	nt	nt
COc1cc(OC)c2ccc(=O)oc2c1C(CC(=O)N1CCCC1)c1ccc2c(c1)OCO2 (configuration not stated)	5	47*	1	26	29	nt
C=CCN=C1N[C@@H](c2cccc(C(F)(F)F)c2)C(C(=O)OC)=C(C)N1CC	4	50*	-4	7	71*	-2
Cc1ccc(NC(=O)C2CCCN2C(=O)c2cccs2)c(C)c1 (configuration not stated)	0	51*	0	17	59*	-1
SMILES	AHR activator	A3A deaminase	NTR1 agonist	APOBEC3G inh	A3A conf	UDG ctr A3A
O=C(Nc1ccc2oc(-c3ccccc3)nc2c1)C1CCCO1 (configuration not stated)	15	-2	2	-8	nt	nt
Cc1ccc(CNC(=O)CSc2nc3ccsc3c(=O)n2Cc2ccccn2)cc1	4	-2	4	-5	nt	nt
CSC1=NCCN1CCOc1ccccc1	-2	65*	0	16	55*	-2
CC(CC(=O)Nc1cccc(S(=O)(=O)N2CCCCC2)c1)c1ccccc1 (configuration not stated)	2	40*	2	11	23	nt
CCCCn1c(N)c(N(CCOC)C(=O)c2cc(-c3ccco3)nc3ccccc23)c(=O)[nH]c1=O	1	42*	1	18	30*	-1
CCOc1ccc(CN2C(=O)c3ccccc3C2=O)cc1C(=O)Nc1nnc(SCC)s1	-3	1	20	-2	nt	nt
Cc1ccccc1Nc1nnc(SCc2cc(=O)n3ccsc3n2)s1	6	4	5	-2	nt	nt
Cc1n(CC(O)COCc2ccccc2)c2ccccc2[n+]1C (configuration not stated)	0	59*	0	16	71*	-2
Cc1c(C(=O)OCC[N+]2(C)CCCCC2)oc2ccccc12	2	77*	-1	15	77*	5
CCN(CC)CCNC(=O)c1ccc(NC(=O)C2CCN(c3ncnc4sc(C)c(C)c34)CC2)cc1	-2	44*	2	16	57*	nt
C[n+]1ccccc1/C=C/c1ccccc1Cl	nt	81*	0	14	67*	-3
CCc1cccc(C)c1NC(=O)c1cc(=O)[nH]c2ccc(S(=O)(=O)N3CCOCC3)cc12	0	43*	1	3	35*	-3
Cc1ccc(S(=O)(=O)NC(=O)c2cc(C)n(-c3ccc(N(C)C)cc3)c2C)cc1	4	0	0	23	nt	nt
O=C(Cn1c2[n+](c3ccc(C(F)(F)F)cc31)CCCCC2)Nc1ccc(Br)cc1	0	47*	-1	13	14*	-3
COc1ccc(CCNC(=O)CCS(=O)(=O)c2ccc3nc(C)sc3c2)cc1OC	1	-1	5	-1	nt	nt
C[n+]1cccc(C(=O)NNC(=O)C23CC4CC(CC(C4)C2)C3)c1	-1	82*	-1	21	69*	-3
CN(C)CCCNC(=O)/C(=C\C=C\c1ccccc1)NC(=O)c1ccc([N+](=O)[O-])cc1	-2	-1	-1	-4	nt	nt
Cc1ccc2ncccc2c1NS(=O)(=O)c1ccccc1	0	43*	-1	27	13	nt
CCOc1ccccc1NC(=O)C(=O)CC(=O)c1ccc(OC)cc1	4	5	1	-1	nt	nt
